Bioassay records from PubChem.
An excerpt weighted towards active compounds, which were near 4% of everything screened.
CF NFkB inh: inhibitors of PAF-induced NF-kB signaling, primary screen, cell-based, GFP fluorescence, uHTS; KKLEB NF-kB-GFP reporter, GFP fluorescence overnight; inhibition, % at 5 µM; actives 0.86% (n = 360,000); AID 588850, 2011;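 active = at least 50% inhibition at 5 µM, scaled per plate between neutral and stimulator controls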;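 note: PAF is a Pseudomonas aeruginosa culture filtrate used as stimulus; plate controls were PAF-stimulated DMSO wells for no effect and unstimulated DMSO wells for full effect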
KKLEB tox: cytotoxicity in KKLEB CF airway cells, primary screen, cytotoxicity control for CF NF-kB inhibitor project, cell-based, uHTS, fluorescence assay plates; AID 602141, 2011; KKLEB CF airway cells viability, ATPlite luminescence, overnight; hits give low values; cells stimulated with P. aeruginosa culture filtrate; actives 0.36% (n = 360,000); activity change (cytotoxicity), % at 5 µM;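 active = corrected activity change at or below -50% at 5 µM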
Peg3 promoter: Peg3 promoter-driven luciferase inhibitors, primary screen, cell-based, HeLa, luciferase luminescence; HeLa PEG-Prom luciferase reporter, overnight; inhibition, % at 20 µM; actives 1.7% (n = 360,000);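 active = inhibition of at least 50% at 20 µM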
HIF-2a block: HIF-2a reporter inhibitors, primary screen, luminescence, 786-0 RCC cells; 786-0 RCC cells HIF-2a reporter, luciferase luminescence, overnight; inhibition, % at 18.8 µM; actives 0.72% (n = 360,000);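 active = inhibition of the luminescence signal of 40% or more relative to plate controls, in a single-dose primary screen at 18.75 µM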
TROY NFkB inh: inhibitors of TROY-driven NF-kB signaling, primary screen, Q293 LMP1-TROYcd cells, NF-kB luciferase, uHTS; Q293 LMP1-TROYcd NF-kB luciferase reporter, 4 h; inhibition, % at 10 µM; actives 0.98% (n = 360,000); AID 1347056, 2019;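 active = compounds whose plate-normalised and pattern-corrected inhibition of the luciferase reporter signal at the single screening dose is 50% or more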
TWEAK-Fn14 inh: inhibitors of TWEAK-Fn14 signaling, primary screen, luciferase reporter cells, uHTS. TWEAK-stimulated Fn14 reporter cells, luciferase luminescence, 8 h. inhibition, % at 10 µM. actives 2% (n = 360,000); in the data active = inhibition above about 50%
Active calls of the source: *; nt = no result given.

SMILES | CF NFkB inh | KKLEB tox | Peg3 promoter | HIF-2a block | TROY NFkB inh | TWEAK-Fn14 inh
COc1cc(CNc2ccc3c(c2)OCCO3)ccc1OCC(N)=O | 9 | 0 | 2 | -3 | 28 | 34
O=C(Nc1ccc(Cl)c(Cl)c1)c1cccc(S(=O)(=O)NCc2cccnc2)c1 | 11 | 4 | 45 | -19 | 64* | 90*
CCOC(=O)COc1ccc2nsnc2c1 | -3 | 9 | -2 | 16 | -4 | -2
O=C(COC(=O)c1c[nH]c(=O)[nH]c1=O)Nc1cccc([N+](=O)[O-])c1 | 4 | -6 | 4 | 7 | -3 | 2
COc1ccc(S(=O)(=O)NCC2CCCO2)cc1NC(=O)c1ccccc1F (configuration not stated) | 3 | 5 | 18 | 6 | -39 | 16
CCCCN(CC)CCCNC(=O)c1cc2c(=O)n(CC)c3ccccc3c2s1 | -27 | -13 | 89* | -15 | -9 | 14
CC1=CC(=O)C(C(C)C)=C/C1=N/OS(=O)(=O)c1ccccc1 | -1 | 27 | 106* | -16 | 47 | 89*
CC(C)N1C(=O)/C(=C\c2nc3ccccc3c(=O)n2-c2ccccc2)c2ccccc21 | -32 | 3 | 36 | 87* | -8 | 54*
Cc1ccc(Cl)cc1S(=O)(=O)N1CCC(C(=O)NC2CCN(Cc3ccccc3)CC2)CC1 | -3 | -5 | 19 | 16 | 28 | 52*
COC(=O)[C@]12CCCCC=C1N(Cc1ccc(Cl)cc1Cl)C(=O)[C@H](CC(=O)NCCc1ccccc1OC)C2 | nt | nt | nt | -6 | -1 | 30
CN(C)CCCNc1c2c(nc3ccccc13)CCC2 | -12 | -1 | -10 | 15 | -2 | -14
Fc1ccc2nc(Nc3nc4cc5c(cc4s3)OCCO5)sc2c1 | 8 | -8 | -171 | -189 | 62* | 45
COC(=O)c1cccc(-c2ccc(C(c3c(C)[nH][nH]c3=O)c3c(C)[nH][nH]c3=O)o2)c1 | -34 | -1 | 22 | -26 | 82* | 8
O=C(CNc1cccc2ccccc12)N/N=C/c1ccc([N+](=O)[O-])o1 | -19 | 7 | 0 | -68 | 17 | 56*
Brc1ccc(-n2cnc(-c3ccccc3)c2)cc1 | -17 | -12 | -152 | -186 | -33 | 14
COc1cc2ccccc2cc1C(=O)OCC(=O)N(CC(C)C)c1c(N)n(Cc2ccccc2)c(=O)[nH]c1=O | 22 | -1 | -1 | 16 | -15 | -6
CC1(C(=O)NS(=O)(=O)c2ccc(Cl)cc2)CCN1C(=O)C1(c2ccc(Cl)cc2)CCC1 (configuration not stated) | 5 | -2 | -5 | 5 | 8 | 10
COc1ccc(NC(=O)C2CCCN2S(=O)(=O)c2cccc3nsnc23)c(OC)c1 (configuration not stated) | -24 | 16 | -8 | 0 | 3 | 70*
O=[N+]([O-])c1cc(C(F)(F)F)cc([N+](=O)[O-])c1NCCNC(=S)Nc1cccc(F)c1 | 9 | 5 | 38 | 18 | 68* | 24
Cc1ccc(C(=O)Sc2cccccc2=O)cc1 | -6 | -17 | 103* | 29 | -32 | 102*
C=C[C@]1(C)C=C2C(=O)[C@@]3(O)OC(=O)[C@@]4(CCCC(C)(C)[C@H]34)[C@@]2(O)CC1 | 88* | -99* | 99* | 97* | 27 | 104*
CCC(C)(NC(=O)c1ccc2c(c1)OCO2)C(=O)NC1CCCCC1 (configuration not stated) | -7 | 1 | 21 | 11 | 7 | 51*
O=[N+]([O-])c1c(NCCCO)cc(Sc2nc3ccccc3s2)c2nonc12 | -20 | 13 | 101* | 35 | -9 | 2
Cc1ccccc1OCCC(=O)NNC(=O)c1ccccc1F | -4 | -1 | -7 | 13 | -3 | 12
CC(C)C[C@H](N)c1nnc(S(=O)(=O)Cc2ccc(F)cc2)o1 | 90* | -12 | 114* | 17 | nt | 19
SMILES | CF NFkB inh | KKLEB tox | Peg3 promoter | HIF-2a block | TROY NFkB inh | TWEAK-Fn14 inh
O=C(CSc1ncnc2sccc12)Nc1ccccc1 | -20 | -2 | -24 | -60 | -11 | -34
CCN(CC(=O)NCc1ccc(F)cc1)CC(=O)Nc1cc(S(=O)(=O)N(C)C)ccc1C | -9 | -2 | 20 | 0 | -8 | 6
Cc1onc(-c2ccccc2Cl)c1C(=O)Nc1ccccc1 | 5 | -3 | 11 | 6 | 5 | 23
CC1(C(=O)Nc2cccc(OC(F)(F)F)c2)Cc2c(-c3cccc(C(F)(F)F)c3)ccnc2O1 (configuration not stated) | 3 | -15 | 14 | 10 | -4 | -4
Cc1cc(C)c(O)c(NC(=S)NC(=O)Cc2ccccc2)c1 | 4 | 0 | -15 | -11 | -21 | 72*
COc1ccc(NC(=S)N(CCN(C)C)C(C)c2ccncc2)cc1Cl (configuration not stated) | -7 | 5 | 54* | 3 | -6 | -10
CC(O)CNCCCOc1ccc(Cl)cc1C(C)(C)C (configuration not stated) | 10 | -11 | 81* | 2 | -9 | -22
COc1ccc(OC)c(NC(=O)Cc2csc(NC(=O)Nc3ccccc3OC)n2)c1 | -9 | -16 | 54* | -6 | 8 | 21
Cn1c(SCC(=O)c2ccc(F)cc2)nc2cccnc21 | -2 | 1 | -12 | -46 | 3 | 61*
Cc1[nH]c2ccccc2c1CN1CCC(Cc2ccccc2)CC1 | 25 | -19 | 78* | 1 | -1 | 12
O=C(CCCc1ccccn1)c1ccccc1 | 15 | -23 | -72 | -48 | 43 | 84*
COc1ccc(CCN(C)C2CCCN(S(=O)(=O)c3ccccc3)C2)cc1OC (configuration not stated) | -2 | -8 | 24 | 20 | -21 | -26
CCN(C[C@H]1N[C@@](C)(C(=O)OC)[C@H]2C(=O)N(C)C(=O)[C@@H]12)C(=O)C1CCCCC1 | -10 | 6 | -14 | 7 | -8 | 9
CCOC1=C2CN(S(=O)(=O)c3ccc(C)cc3)[C@H](c3ccccc3)C[C@@H]2N(S(=O)(=O)c2ccc(Br)cc2)[C@H](c2ccccc2)C1 | 23 | -14 | 14 | 2 | 3 | 14
O=C(NCCN1CCOCC1)c1ccc(/C=C2\Sc3ccccc3N(Cc3ccccc3F)C2=O)cc1 | 46 | -10 | 59* | -6 | 34 | 40
CC(=NNC(=O)c1ccncc1)c1cccc(Cl)c1 | -26 | 12 | -19 | -16 | -6 | -11
Cn1cnc(C(=O)NCc2ccc(CNC(=O)OC(C)(C)C)cc2)c1C(=O)NCc1ccc(CNC(=O)OC(C)(C)C)cc1 | 12 | -12 | 32 | 20 | 21 | 58*
C/C=C(/C(=C/C)c1ccc(O)cc1)c1ccc(O)cc1 | 21 | -10 | 17 | -6 | 26 | 14
